Among the data in PubChem BioAssay (EPA / NIEHS) are outcome and AC50 values, retold here.

Results filed as inconclusive are left out. Calls of active or inactive are those of the source. Rule for the calls: active = hit-call score of the fitted dose curve at least 0.9, where 1 is the maximum; inconclusive = response in the unintended direction; inactive = score below 0.9.

The nature of the assay: ATG_XTT_Cytotoxicity_XSP1: Cytotoxicity Assessment in the Attagene TRANS-FACTORIAL Multi-Species (XSP1) HepG2 Assay (AID 2283810). On the procedure:
ATG_XSP1_XTT_Cytotoxicity_multi-species is a cell-based, single-readout assay that uses HepG2, a human liver cell line, with measurements taken at 24 hours after chemical dosing in a 24-well plate. Xsp1 included 3 nM 6-alpha-fluorotestosterone to partially stimulate the androgen receptor.ATG_XTT_Cytotoxicity_XSP1 is an assay component measured from the ATG_XSP1_XTT_Cytotoxicity_multi-species assay. It is designed to make measurements of cell number, a form of viability reporter, as detected with fluorescence intensity signals by XTT cytotoxicity assay technology.This assay endpoint, ATG_XTT_Cytotoxicity_XSP1, was analyzed in the positive analysis fitting direction relative to DMSO as the negative control and baseline of activity. Using a type of viability reporter, loss-of-signal activity can be used to understand changes in the viability. Furthermore, this assay endpoint can be referred to as a primary readout, because the performed assay has only produced 1 assay endpoint. To generalize the intended target to other relatable targets, this assay endpoint is annotated to the cell cycle intended target family, where the subfamily is cytotoxicity.
Human liver HepG2 cells are transiently transfected with multiple reporter transcription units (MRTUs) in 6-well plates using FuGene 6 reagent (Roche; 3 ml FuGene/1 mg DNA). The MRTU constructs are regulated by a cis-regulating element (promoter). […] A major difference between the CIS and TRANS system is that in CIS activities of endogenous TFs are measured, whereas the TRANS assay evaluates changes in activities of exogenous, chimeric NR-Gal4 proteins. […] At the end of 24 hour incubation, total RNA was isolated using TriZol reagent (Invitrogen). The isolated RNA is then reverse-transcribed using oligo(dT) primer and Mo-MLV reverse transcriptase (Invitrogen) with DNAse I (Ambion) treatment for 30 min. The one-tenth of the produced cDNA was amplified by PCR using Taq DNA polymerase (Invitrogen) and two reporter sequence-specific primers. The PCR products were fluorescently labeled by primer extension with 6-arboxyfluorescein (6-FAM) 5'-labeled reporter sequence-specific primer (2 min at 95 C, 20 s at 68 C and 10 min at 72 C) and these products were digested with 5U of HpaI (New England Biolabs) for 2h at 37 C. The fragments were purified using Qiaquick PCR columns (Qiagen), analyzed on an ABI 3130xL genetic analyzer (Applied Biosystems) with peak positions identified by using a set of X-rhodamine (ROX)-labeled MapMarker1000 molecular weight standards (BioVentures). The raw capillary electrophoresis data was processed using Attagraph software (Attagene).
As to `CON(C)C(=O)Nc1ccc(Cl)c(Cl)c1`, the compound was classed as inactive. In the case of `CCCC1COC(Cn2cncn2)(c2ccc(Cl)cc2Cl)O1` (configuration not stated), the call was inactive. With `CCOP(=S)(OCC)SCn1c(=O)oc2cc(Cl)ccc21`, the compound was classed as inactive. Regarding `CCCCNC(=O)OCC#CI`, the AC50 is 23.2 µM (active). With `OC(c1ccc(Cl)cc1)(c1cncnc1)c1ccccc1Cl` (configuration not stated), the compound was called inactive.

Turning to `COc1ccc(C(c2ccc(OC)cc2)C(Cl)(Cl)Cl)cc1`, the result was inactive. As to `CCCN(CCC)c1c([N+](=O)[O-])cc(S(N)(=O)=O)cc1[N+](=O)[O-]`, the AC50 is 161 µM (active). With `CCCCC(CC)COC(=O)c1ccccc1C(=O)OCC(CC)CCCC` (configuration not stated), the result was inactive.

On to `CC(C)(C)c1ccc(CSc2cnn(C(C)(C)C)c(=O)c2Cl)cc1`, for which the outcome was inactive. For the compound `CCCCOC(=O)c1ccccc1C(=O)OCCCC`, the outcome was inactive. Regarding `COC(=O)N(OC)c1ccccc1COc1ccn(-c2ccc(Cl)cc2)n1`, the result was inactive.

In the case of `CC(C)Oc1cc(-n2nc(C(C)(C)C)oc2=O)c(Cl)cc1Cl`, the compound was classed as inactive.

In general, AC50 refers to the midpoint of the concentration-response curve, whichever way the signal moves.
